Screening results from PubChem.
CRFR2-BP antag – blocks CRF-induced signaling of the CRF-BP/CRF-R2 complex. HEK293 CRF-R2/CRF-BP, CRF-induced calcium fluorescence. inhibition, % at 11.8 µM. 350,000 tested, 0.59% active;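 active = inhibition of the ligand-induced calcium signal above about 50% at the single tested concentration, limit read from the data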
CRFR2-BP ag – agonists of human CRF-binding protein/CRF-R2 receptor complex; AID 588473; HEK293 CRF-R2/CRF-BP, calcium dye fluorescence (FLIPR); percent of saturating CRF peptide response; activation, % at 13.2 µM; 350,000 tested, 0.46% active;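 active = activation of at least 50%, plus an integration ratio under a set limit after plate pattern correction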;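 note: plate controls were neutral control wells without compound for no effect and CRF at EC100 for full effect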
MEKK3 PB1 HTS – modulators (inhibitors or enhancers) of MEK5 binding to human MEKK3 PB1 domain. 290,000 tested, 1.4% active. Q99759. binding response (% of control), % at 10 µM. AID 1529. bead-based flow cytometry, Alexa488-MEK5 binding to MEKK3; actives lie on both sides; 0 = blocked by unlabeled MEK5, 100 = vehicle;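 active = binding response more than 3 SD above or below the average of its plate-row segment, actives on both sides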;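 note: Alexa488 bead fluorescence after subtracting the streptavidin-only scavenger bead signal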
ABCB6 inh MLPCN – blocks the human ABCB6 transporter; K562-ABCB6 porphyrin accumulation, flow cytometry, 1 h; stronger effect = lower value; fluorescence ratio to DMSO, % at 10 µM; 360,000 tested, 0.19% active;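 active = fluorescence ratio to DMSO below 75%, the collection mean minus 3 SD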;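 note: signal is porphyrin accumulated inside mitochondria; 100% equals median channel fluorescence of DMSO control wells; lower ratio means ABCB6 inhibition with less porphyrin fluorescence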
Target sequence (Q9NP58 whole entry, looked up): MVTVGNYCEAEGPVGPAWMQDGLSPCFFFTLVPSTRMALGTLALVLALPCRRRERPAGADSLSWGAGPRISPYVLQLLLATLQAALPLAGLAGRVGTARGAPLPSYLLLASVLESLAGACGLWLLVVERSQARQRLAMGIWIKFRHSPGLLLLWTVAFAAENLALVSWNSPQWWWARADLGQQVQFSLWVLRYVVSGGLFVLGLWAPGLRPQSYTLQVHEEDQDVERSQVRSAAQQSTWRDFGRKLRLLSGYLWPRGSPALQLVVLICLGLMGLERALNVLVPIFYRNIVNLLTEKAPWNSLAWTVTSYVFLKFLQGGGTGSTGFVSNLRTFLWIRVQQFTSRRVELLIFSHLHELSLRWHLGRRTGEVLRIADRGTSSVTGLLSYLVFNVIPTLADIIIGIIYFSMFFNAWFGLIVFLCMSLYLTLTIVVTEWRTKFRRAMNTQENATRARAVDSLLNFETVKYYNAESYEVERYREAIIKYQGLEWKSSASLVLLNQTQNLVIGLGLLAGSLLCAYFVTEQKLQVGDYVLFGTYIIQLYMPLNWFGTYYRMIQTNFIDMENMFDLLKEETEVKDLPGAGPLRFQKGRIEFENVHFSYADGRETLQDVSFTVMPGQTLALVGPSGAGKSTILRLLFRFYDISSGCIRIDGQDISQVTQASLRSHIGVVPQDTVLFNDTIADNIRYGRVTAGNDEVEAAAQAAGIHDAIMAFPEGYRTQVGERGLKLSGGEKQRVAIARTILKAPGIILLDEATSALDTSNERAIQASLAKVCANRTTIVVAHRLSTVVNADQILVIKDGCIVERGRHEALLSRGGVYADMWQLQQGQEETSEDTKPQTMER
MEKK2 WT-MEK5 – raises or lowers MEK5 binding to wildtype human MEKK2 PB1 domain | bead flow cytometry, Alexa488-MEK5 binding to MEKK2 WT; actives lie on both sides | binding response (% of control), % at 10 µM | 290,000 tested, 1.1% active | AID 1531; in the data active = binding response below about 67% or above about 130%
MEKK2mut PB1 HTS – signal of MEK5 binding to mutant human MEKK2 PB1 domain; bead flow cytometry, Alexa488-MEK5 binding to MEKK2 mutant; percent response, % at 10 µM; 290,000 tested, 0.35% active; AID 1530; in the data active = percent response above about 24%, passing the limit was not always enough
* marks the source's active call; other numbers are inactive results; i = inactive; x = no result given; [ ] = remark or other dose. The list is not random: actives were taken first. Their share in the collection is about 2.9%.

SMILES	CRFR2-BP antag	CRFR2-BP ag	MEKK3 PB1 HTS	ABCB6 inh MLPCN	MEKK2 WT-MEK5	MEKK2mut PB1 HTS
O=C(NCCCN1CCOCC1)c1ccc(/C=C2\Oc3ccccc3N(Cc3ccccc3F)C2=O)cc1	-14	-2	105	100	133	22
CCCN(CC(=O)Nc1cccc(S(N)(=O)=O)c1)CC(=O)Nc1ccc(F)c(F)c1F	7	-3	99	92	100	-9
CC1(C)CC(NC(=O)c2ccc(Cl)c(S(=O)(=O)N(Cc3ccccc3)c3ccccc3)c2)CC(C)(C)N1	-34	-1	x	99	x	x
CC1=CCC2([N+](=O)[O-])CN(CC(=O)O)CC1([N+](=O)[O-])C2 (stereo not drawn)	1	-2	97	97	96	-1
Brc1ccc(C2=CC(c3cccs3)n3ncnc3N2)cc1 (stereo not drawn)	-197	318*	103	96	102	2
O=[N+]([O-])c1ccc(N/N=C\c2ccccc2OCc2ccccc2)cc1	-43	13	96	122	9.0*	9
Nc1ncnc2c1ncn2[C@@H]1O[C@H](CNCC(O)CO)[C@@H](O)[C@H]1O (stereo partly drawn)	12	0	x	103	x	x
CC1(C)CC(=O)C(C=Nc2cccnc2)=C(O)C1	2	1	90	97	90	-7
CC(=O)C1=C(O)C(=O)N(c2cc(C(C)(C)C)on2)C1c1ccc(C(C)C)cc1 (stereo not drawn)	5	64*	95	95	96	-3
O=C1N=c2ccccc2=C1c1sc(=S)n(NC(=O)c2cccc(O)c2)c1O	65*	-12	97	100	81	-13
C/C(=N/NC(=O)CNC(=O)C1COc2ccccc2O1)c1ccc([N+](=O)[O-])cc1 (stereo not drawn)	-5	-1	100	100	99	-1
C=CCn1c(O)c(N=NC(=O)c2cccnc2)c2cc(Br)ccc21	-12	0	57	101	65	-44
CC(=O)Nc1ccc2c(c1)Cc1c(F)cccc1-2	-13	-1	x	101	x	x
COc1ccc(CN2C(=O)c3ccccc3C2c2nnnn2C(C)C)cc1 (stereo not drawn)	x	x	x	95	x	x
CN(NC(=O)Nc1ccccc1)c1cnn(C)c(=O)c1Cl	120*	3	101	96	106	0
CCCOc1ccc(F)cc1-c1cc(C(=O)Nc2ccc(C(C)C)cc2)[nH]n1	x	x	x	93	x	x
Cc1c(C(=O)O)cccc1-c1ccc(/C=C2/NC(=O)N(c3ccccc3)C2=O)o1	-36	0	99	100	-10*	2
CS(=O)(=O)c1ccc(N2CCN(S(=O)(=O)c3cccs3)CC2)c([N+](=O)[O-])c1	12	-1	x	100	x	x
CCCCn1c(=NC(=O)c2cccnc2)c(C#N)cc2c(=O)n3cccc(C)c3nc21	-9	89*	x	89	x	x
COc1ccc(-c2cc(C(=O)Nc3c(C)n(C)n(-c4ccccc4)c3=O)c3ccccc3n2)c(OC)c1	15	0	102	89	99	0
CC(=O)C1=C(O)C(=O)N(Cc2ccccc2)C1c1ccc([N+](=O)[O-])cc1 (stereo not drawn)	x	x	107	100	109	2
CCc1sc(C(=O)NCCc2ccc(S(N)(=O)=O)cc2)cc1Br	61*	-9	96	83	94	-3
CSc1nnc(C)c(/C=C/Nc2ccc(C)cc2)n1	-145	105*	107	94	102	19
COc1cccc(CN(C(=O)COc2ccc(Cl)cc2)C2CCS(=O)(=O)C2)c1 (stereo not drawn)	-10	-1	102	100	105	9
COc1ccc(CCc2ccc3ccccc3n2)cc1	16	-1	x	92	x	x
SMILES	CRFR2-BP antag	CRFR2-BP ag	MEKK3 PB1 HTS	ABCB6 inh MLPCN	MEKK2 WT-MEK5	MEKK2mut PB1 HTS
Cc1ccc(/C=C2\Oc3c(ccc(O)c3CN3CCN(CCO)CC3)C2=O)cc1	-16	86*	102	102	85	-12
COC(=O)C1=NN(C(=O)c2cccc(Cl)c2)C(O)(C(C)(C)C)C1 (stereo not drawn)	37	89*	94	102	101	-1
CCOc1ccc(S(=O)(=O)n2ccc(C)n2)c2ccccc12	55*	-2	92	101	91	-7
Cc1ccccc1Oc1cc(-n2ncc(Cl)c(Cl)c2=O)ncn1	65*	-1	94	60*	98	-1
Cc1ccsc1CN(C(=O)c1ccccc1)C1CCS(=O)(=O)C1 (stereo not drawn)	-7	-1	105	100	107	10
COc1cc(OC)c(NC(=O)CCCNC(=O)Cn2cnc3sc(C)c(C)c3c2=O)cc1Cl	11	-1	94	96	94	-4
CCOc1ccc(NC(=O)Nc2cc(C)ccc2F)cc1	66*	-2	104	102	102	-2
O=C(CN(C(=O)c1csnn1)c1cccc2ccccc12)NCc1ccc(F)cc1	6	0	99	104	100	-2
CN(CC(=O)Nc1ccc2c(c1)OCCO2)CC(=O)Nc1ccc(F)c(F)c1F	68*	6	x	98	x	x
COC(=O)C1(C)NC(c2ccc(OC)cc2)C2C(=O)N(c3ccccc3)C(=O)C21 (stereo not drawn)	3	1	101	103	99	2
O=[N+]([O-])c1ccc(O)c(Nc2ncnc3ccccc23)c1	63*	42	116	95	106	0
Cc1ccc(NS(=O)(=O)c2ccc(C)c(NC(=O)c3ccc(S(=O)(=O)N4CCCCCC4)cc3)c2)c(C)c1	-14	0	x	116	x	x
CCN(CC)c1ccc2cc(-c3nnc(-c4ccncc4)o3)c(=O)oc2c1	-403	337*	96	204	96	1
COc1ccc(CNCC(O)(c2ccccc2)c2ccc(F)cc2)cc1 (stereo not drawn)	-20	-1	107	98	115	5
COc1ccccc1N(C(=O)CNC(=O)c1ccco1)C(C(=O)NC1CCCCC1)c1ccncc1 (stereo not drawn)	-3	0	100	87	96	-2
c1ccc(N/N=C(\Cc2ncc[nH]2)c2ccccc2)cc1	5	0	99	102	104	0
Cc1[nH]c2ccccc2c1/C=C/c1cc[n+](C)cc1	-94	81*	x	i	x	x
COc1cccc(Oc2ccc(OC)cc2C(=O)O)c1	74*	4	99	96	101	-2
CN(C)c1ccc(C(=O)/C=C/c2cccnc2)cc1	4	-2	104	97	110	7
CCn1cc(C(=O)NCCCN(CC(C)C)CC(C)C)c(=O)c2cc(S(=O)(=O)N(C)C3CCCCC3)ccc21	-65	76*	102	104	105	3
CCN(CC)CC(O)Cn1c2ccccc2c2ccccc21 (stereo not drawn)	-7	0	105	97	105	9
